NS1 function inh – blocks influenza NS1 protein function | Potency, µM (highest dose often 46.1 µM), for inactives: at the highest dose activity, positive = more growth | 270,000 compounds, 0.4% hits | AID 2326; calls by dose curve; also: potency is read from the fitted curve at half-maximal effect; actives are rising curves; nearly all actives have a fitted effect of over 50% in size
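Recovery from NS1-induced slow growth read by OD600 in budding yeast switched to galactose assay medium (pH 6.0, -URA) at 1:100 dilution. Compound 23 nl per well; the matching strain lacking NS1 serves as control.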
Sm TGR inh – inhibitors of Schistosoma mansoni thioredoxin glutathione reductase. Potency, µM (series often up to 114 µM), without a hit: top-dose activity change, negative = inhibition, most hits filed as inhibitors. 360,000 compounds, 3% hits. purified TGR, DTNB reduction, TNB absorbance 405 nm; also: potency is read from the fitted curve at half-maximal effect; % is scaled to controls: 0 for no effect and ±100 for the full control effect; nearly all actives have a fitted effect of over 60% in size
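Kinetic colorimetric format: TGR-catalysed, NADPH-driven DTNB reduction monitored via TNB absorbance. Enzyme dispensed at 20 nM; compound exposure 15 min at room temperature before reaction start.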
Shiga toxin inh – inhibitors of Shiga toxin in Vero cells; 290,000 compounds, 9.2% hits; AID 2315; Vero cells, Shiga toxin protein synthesis inhibition reporter; inhibition, % at 38.7 µM; in the data active = inhibition mostly above about 28%, no sharp cut-off; inactive = mostly below about 43%; also: 0% is about no effect
Pf growth 96h – P. falciparum growth inhibition at 96 hours | Potency, µM (doses to about 28.7 µM), for inactives: at the highest dose activity change, negative = inhibition, most hits filed as inhibitors | P. falciparum luciferase reporter growth, 96 h | 320,000 compounds, 6.9% hits; also: potency is read from the fitted curve at half-maximal effect; % is scaled to controls: 0 for no effect and ±100 for the full control effect
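Plates of compound plus infected erythrocytes (2% hematocrit, 0.05% parasitemia final) incubate 96 hours, 37 C, 5% CO2. Detection reagent added; reduced luminescence from the parasites' luciferase reporter flags inhibition.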
Pf growth 48h – inhibits P. falciparum growth in the first generation, 48 h; AID 504832; Potency, µM (titrated, usually from 28.7 µM), for the others: at the highest dose activity change, negative = inhibition, hits mostly inhibitors; P. falciparum luciferase growth in erythrocytes, 48 h; 310,000 compounds, 5.9% hits; also: potency is read from the fitted curve at half-maximal effect; % is scaled to controls: 0 for no effect and ±100 for the full control effect
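Read-out is firefly luciferase luminescence from an integrated reporter in P. falciparum, so falling signal marks reduced parasite growth. Infected erythrocytes were at 2% hematocrit and 0.1% parasitemia (final) in Albumax-supplemented RPMI 1640.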
CHX counter – affects cycloheximide protein synthesis inhibition readout, counter-screen; cell reporter, cycloheximide protein synthesis inhibition counterscreen; max response, %; 300,000 compounds, 12% hits; AID 2314; in the data active = max response mostly above about 13%, no sharp cut-off; inactive = mostly below about 14%; also: read at 38.3 µM for the half of the compounds with a filed dose; 0% is about no effect
Starred values were filed as active, the others as inactive; ? = inconclusive; / = no result given; + = active, no number. Most compounds without a hit are left out; they make up all but 21% or so of the library. Unless noted, calls follow the shape of the dose curve; as a rule, active = well fitted curve in the direction sought with a large enough effect; inconclusive = small, poorly fitted or top-dose-only effect, or another doubt; inactive = no such curve, though single readings can be large; an effect the other way counts as inactive or inconclusive.

SMILES	NS1 function inh	Sm TGR inh	Shiga toxin inh	Pf growth 96h	Pf growth 48h	CHX counter
CCN1CCCC1CNC(=O)C(=O)NC(C)c1ccccc1 (stereo not drawn)	0.7%	3.1%	46.6	11.7µM*	14.4%	-3.4
COc1ccc(NC(=S)N(CCCN2CCCCC2)Cc2cccs2)cc1	1.5%	-1.8%	-3.8	11.7µM*	?	-3.5
Cc1cccnc1NC(=O)CCc1c[nH]c2ccccc12	5.6%	-20.1%	9.8	-19.1%	?	4.3
COc1cccc(C(=O)N2CCCC(Nc3ccc(C)c(C)c3)C2)c1 (stereo not drawn)	-7.6%	-0.4%	2.3	?	-2.6%	0.1
[S-]C(=Nc1ccc(Cl)cc1)N[n+]1ccccc1	-1.6%	-5.8%	36.6*	-8.5%	14.6%	29.6*
O=C(CCc1c[nH]c2ccccc12)NC1CC1	2.8%	-10.3%	-12.3	/	7.2%	-2.1
c1ccc2c(c1)oc1c(N3CCN(Cc4ccc5c(c4)OCO5)CC3)ncnc12	-56.4%	3.9%	97.8*	/	?	36.0*
Cc1ccc(S(=O)(=O)NN2C(=O)/C(=C/c3cccn3C)SC2=S)cc1	-16.1%	-12.4%	-15.1	51.2%	12.7%	-2.2
COc1ccc2nc3oc(C(=O)N4CC(C)CC(C)C4)cc3cc2c1 (stereo not drawn)	-42.0%	-2.0%	55.7*	?	?	14.2
CC1(C)CC2CC(C)(CN2/C=C2/CCCCC2=O)C1 (stereo not drawn)	-0.2%	35.5µM*	3.2	-3.2%	?	-3.9
COc1cccc(C(C(=O)NC2CCCCC2)N(CCN2CCOCC2)C(=O)C2COc3ccccc3O2)c1 (stereo not drawn)	2.7%	12.3%	-3.2	0.1%	-29.9%	-1.8
CSc1nc(SCC(=O)O)c2c3c(sc2n1)COC(C)(C)C3	8.7%	-3.5%	-2.4	?	26.5%	0.8
COc1ccc(N(CC(=O)NCc2cccnc2)S(=O)(=O)c2ccccc2[N+](=O)[O-])c(OC)c1	-0.8%	0.7%	-18.7	0.0%	-15.2%	-1.1
Cc1cc([N+](=O)[O-])ccc1NC(=O)/C=C/c1cccs1	-0.4%	0.6%	59.3*	-23.2%	103.3%	42.4*
CCCn1c(SC(C)C(=O)NCC2CCCO2)nc2cc(Cl)ccc2c1=O (stereo not drawn)	/	-1.6%	/	-20.8%	?	/
Cc1cc(NC(=O)CSc2nc3c(C)cccc3cc2C)no1	4.2%	15.0%	-14.2	-5.5%	?	-8.9
Cc1nn(-c2ccccc2)c(Cl)c1/C=N/NC(=O)CCNc1n[nH]c(=O)[nH]c1=O	-0.8%	8.7%	9.3	-10.4%	-18.8%	-2.1
CCN(CC)CCOC(=O)c1ccc(NC(=O)c2cn(-c3ccccc3)nc2-c2cccs2)cc1	/	-1.5%	16.3	?	?	14.8
COc1ccc(/C=C/C(=O)NCCc2c[nH]c3ccccc23)cc1OC	-17.8%	-4.5%	-1.2	14.7µM*	8.28µM*	-1.4
Cc1c(S(=O)(=O)Nc2ccc3c(c2)OCCO3)c(=O)n(C)c(=O)n1C	0.5%	-18.3%	-19.0	0.0%	/	3.1
CS(=O)Cc1cc(Sc2ccccc2)nc(-c2ccncc2)n1 (stereo not drawn)	/	-0.3%	-3.3	?	-0.1%	-2.1
COc1cc2oc(=O)cc(-c3ccc(-c4ccc(OC(F)(F)F)cc4)cc3)c2c(OC)c1OC	/	/	69.9*	/	/	23.6
N/C(Cc1cccc2ccccc12)=N\OC(=O)c1ccccc1F	-17.5%	-25.9%	23.2	?	?	22.7*
Cc1ccc(C)c(N2CCN(C(=O)CCS(=O)(=O)c3cccc4nonc34)CC2)c1	-39.8%	35.5µM*	1.1	14.1%	?	-2.0
Cc1cc(NC(=O)Cc2cccs2)no1	?	-9.4%	-11.1	?	5.0%	1.0
SMILES	NS1 function inh	Sm TGR inh	Shiga toxin inh	Pf growth 96h	Pf growth 48h	CHX counter
CCCCc1ccc(NC(=O)N[C@@H](CC(C)C)C(=O)O)cc1	7.3%	11.0%	-5.1	-10.5%	0.4%	9.9
COC(=O)CN1C(=O)S/C(=C/c2ccc(N3CCCCC3)o2)C1=O	19.1%	7.08µM*	-2.7	10.7%	48.8%	8.9
Cc1cnc(C(=O)OCC(=O)Nc2sc3c(c2C#N)CCC3)cn1	/	-0.9%	/	38.0%	17.2%	/
CCSc1nncn1/N=C/c1ccc(OC)c(OC)c1	-10.3%	3.2%	32.0*	-4.1%	18.1%	21.1*
CCNC(=S)N(Cc1cc2cc(C)cc(C)c2[nH]c1=O)C1CCCC1	8.8%	0.9%	-6.1	6.57µM*	?	-3.3
O=C(/C=C/c1ccccc1)NC(=S)Nc1ccccc1O	-1.9%	12.6%	81.2*	-15.2%	51.0%	33.0*
CCN(Cc1ccc(C#CCCO)cc1)CC1CCCN(CCc2cccc(F)c2)C1 (stereo not drawn)	2.4%	11.3%	-15.0	-22.0%	4.65µM*	4.8

From PubChem
